# Screening data from PubChem BioAssay.
# Only a selection was taken, and hits are over-represented in it overall.
# PL synth Enamine = animal cell phospholipid biosynthesis inhibition, Enamine screen. calls only at 10 µM. 20,000 compounds, 0.4% hits. ZR-82 CHO cells, pyrene fatty acid UV survival, CellTiter Blue; peroxisome-deficient CHO-K1 mutant line; plus DGAT-1, DGAT-2 and ACAT inhibitors;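 active = cell survival signal 2 SD away from solvent-only control wells, confirmed on one or two retests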;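 also: 3 h compound exposure then viability read about one day after UV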
# Starred values were filed as active, the others as inactive; i = inactive; + = active, no number.
SMILES,PL synth Enamine
O=[N+]([O-])c1cccc2nc(/C=C/c3c(F)c(F)c(F)c(F)c3F)ccc12,i
Cc1nn(-c2ccccc2)c(N)c1N=Nc1ccc2ccccc2c1,i
CC(C)(C)c1cc(C=Nc2cc(C(C)(C)C)cc(C(C)(C)C)c2O)c(O)c(C(C)(C)C)c1,i
Cc1nn(-c2ccc(Cl)c(Cl)c2)c2c1CN1CN2Cc2c(C)nn(-c3ccc(Cl)c(Cl)c3)c21,i
Cc1[nH]c2ccccc2c1C(c1c(C)[nH]c2ccccc12)C(C)C,i
Fc1ccc(C2C=C(c3ccccc3)Nc3nc(C(F)(F)F)nn32)cc1F (centres undefined),i
CCN1C(=Cc2cc(C)[n+](N3CCN(C)CC3)c(C)c2)Sc2ccccc21,i
CN(C)c1ccc(C=Nc2ccc(N=Cc3ccc(N(C)C)cc3)cc2)cc1,i
Nc1c(C(=O)Nc2nccs2)sc2nc3c(c(-c4cccs4)c12)CCCCC3,i
CCN(CC)c1ccc2c(c1)OC(=O)N(c1ccc(Cl)c(Cl)c1)P2(=Nc1ccc([N+](=O)[O-])cc1)N(CC)CC (centres undefined),i
Cc1[nH]c2ccccc2c1N=Nc1ccccc1F,i
Fc1ccc(/C=C/c2nc3cc(-c4ccccc4)ccc3o2)cc1,i
Cc1[nH]c2ccccc2c1N=Nc1ccc(F)cc1,+
CN1/C(=C\P(=Nc2cccc3ccccc23)(Oc2cccc3ccccc23)c2ccccc2)C(C)(C)c2ccccc21 (centres undefined),i
Cc1cc(C(=O)CSc2nnc(C3CC3)n2C)c(C)n1CC(F)(F)F,i
CCC(CO)[n+]1c(C)cc(C=C2Sc3ccccc3N2Cc2ccccc2)cc1C (centres undefined),+
Oc1[nH]c2ccc(Br)cc2c1N=Nc1ccc(Cl)c(Cl)c1,i
N=C(N)c1ccccc1,i
Nc1ccc2[nH]c(=O)[nH]c2c1,i
Cc1ccc(-c2c(C)n([O-])c(C)c(-c3ccc(F)cc3)[n+]2=O)cc1,i
CN(C)c1ccc(N=Nc2ccccc2Cl)cc1,+
O=C1NC2(CCCCC2)C(=O)N1CN1CCN(S(=O)(=O)c2ccc3c(c2)CCC3)CC1,i
O=S(=O)(Nc1ccc2c(c1)CCC2)c1ccc(Br)cc1,+
NC(=S)N/N=C/c1c[nH]c2ccccc12,i
C(=N\Nc1ccc(N2CCOCC2)nn1)/C1=C(N2CCOCC2)C(=C/c2ccccc2)/CC1,i
SMILES,PL synth Enamine
CN(C)c1ccc(N=Nc2nn[nH]n2)cc1,i
CN1CCN(S(=O)(=O)c2ccc3c(c2)Cc2cc(S(=O)(=O)N4CCN(C)CC4)ccc2-3)CC1,i
Cc1ccc(NP(=O)(/C=C2\N(C)c3ccccc3C2(C)C)c2ccccc2)cc1C (centres undefined),i
Cc1cc(=S)[nH]c2ccccc12,i
FC(F)n1c(=S)n(C(F)F)c2ccccc21,i
Brc1cc(Br)c2cccnc2c1OCc1nc2ccccc2s1,i
O=c1cc(CN2CCN(Cc3cc4c(cc3O)CCC4)CC2)nc2sccn12,i
O=C1Nc2ccc(Br)cc2C1(O)C(F)(F)F (centres undefined),i
CN=c1scc(-c2ccccc2F)n1/N=C/c1ccccc1F,+
Fc1ccccc1-c1cn2c(n1)sc1ccccc12,i
c1ccc2cc(OCc3nc4ccccc4s3)ccc2c1,+
CCOC(=O)c1c(C)[nH]c(C(=O)COC(=O)c2ccc(C)s2)c1C,i
C=CCOc1ccc(/C=C2\N=C(c3ccc(F)cc3)OC2=O)cc1,i
FC(F)n1c(-c2ccccc2)c(-c2ccccc2)n(C(F)F)c1=S,+
